Measured values published in PubChem BioAssay.
Several values for one entry are separate records, joined by “and”; a condition that tells them apart may be missing. Identical values can stand only once. Activity calls are given as the source filed them. Unless noted, how the calls were made is not given here.

Key:
[1] = system: Wnt5a (protein binding on small-molecule microarray); assay: Wnt5a binders on small-molecule microarray, primary screen, biophysical, 635/667 nm fluorescence (AID 1142); conditions: 635 nm fluorescence, higher = more signal;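 further: fluorescence read at 667 nm with signal to noise per printed feature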
[2] = cell viability in Huh7 cells, primary screen, cytotoxicity control for HCV replication inhibitor project, CellTiter-Glo luminescence, basal, 48 h (AID 1143); conditions: Huh7 HCV replicon, higher = more signal, called active from +8 up or from −8 down;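 further: Huh7 hepatoma cells carrying a hepatitis C replication reporter with no stimulus; test concentration not given here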
[3] = P. aeruginosa biofilm formation inhibitors, primary screen, PAO1 strain, BacTiter-Glo luminescence, LB-PBS (AID 1144); conditions: 12 h, higher = more signal
[4] = CREB reporter modulators without forskolin, primary screen, cell-based, PC12, CRE-LacZ reporter, unstimulated (AID 1145); conditions: no forskolin, luminescence, 4.5 h, higher = more signal, called active from +8 up or from −8 down
[5] = CREB reporter modulators under forskolin, primary screen, cell-based, PC12, CRE-LacZ reporter, forskolin-stimulated (AID 1146); conditions: luminescence, 4.5 h, higher = more signal, called active from +8 up or from −8 down;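 further: PC12 cells with 6xCRE LacZ reporter stimulated by forskolin 10 µM; beta-galactosidase reporter signal reflecting CREB driven transcription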
[6] = target: Streptavidin (Streptomyces avidinii) (UniProt P22629); assay: streptavidin binders on small-molecule microarray, primary screen, artefact control for SMM compound annotation, biophysical, 635/667 nm fluorescence (AID 1147); conditions: streptavidin binding, higher = more signal;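 further: signal reflects streptavidin binding to arrayed compounds as a control protein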
Streptavidin (Streptomyces avidinii), sequence (P22629 whole entry, looked up): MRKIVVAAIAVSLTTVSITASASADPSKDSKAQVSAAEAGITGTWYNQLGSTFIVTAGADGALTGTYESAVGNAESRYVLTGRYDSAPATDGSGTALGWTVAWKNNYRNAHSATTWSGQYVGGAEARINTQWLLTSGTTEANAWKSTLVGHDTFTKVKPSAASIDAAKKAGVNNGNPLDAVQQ

[7] = small-molecule binders of probe aInhba, primary screen, biochemical, small-molecule microarray, 635/667 nm fluorescence (AID 1148); conditions: higher = more signal;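 further: score merges 667nm spot fluorescence with signal-to-noise for antibody binding to printed compounds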
[8] = target: Torsin-1A (Homo sapiens) (UniProt O14656); assay: torsin A binders from cell lysate, primary screen, small-molecule microarray, wild-type, 635/667 nm (AID 1149); conditions: COS7 hTOR1A-WT lysate, 635 nm fluorescence, higher = more signal
Torsin-1A (Homo sapiens), sequence (O14656 whole entry, looked up): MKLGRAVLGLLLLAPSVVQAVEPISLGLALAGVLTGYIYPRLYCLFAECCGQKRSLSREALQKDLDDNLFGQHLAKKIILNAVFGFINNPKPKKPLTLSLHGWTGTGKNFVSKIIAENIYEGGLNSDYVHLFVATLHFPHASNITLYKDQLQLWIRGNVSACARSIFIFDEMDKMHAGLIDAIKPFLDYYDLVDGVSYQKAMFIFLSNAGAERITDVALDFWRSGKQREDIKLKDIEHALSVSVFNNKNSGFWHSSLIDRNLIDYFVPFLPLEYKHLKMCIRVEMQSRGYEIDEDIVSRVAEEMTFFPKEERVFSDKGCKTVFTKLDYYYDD

[9] = target: Torsin-1A (Homo sapiens) (UniProt O14656); assay: small-molecule binders of mutant TOR1A in lysate, primary screen, cell lysate, small-molecule microarray, COS7 lysate, 635/667 nm fluorescence (AID 1150); conditions: COS7 hTOR1A mutant lysate, 635 nm fluorescence, higher = more signal;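 further: score pools 667 nm emission and signal to noise measuring lysate protein binding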
[10] = system: Sonic hedgehog protein (Shh); assay: small-molecule binders of Shh protein, primary screen, biochemical, small-molecule microarray, 635/667 nm fluorescence (AID 1151); conditions: small-molecule microarray binding, 635 nm fluorescence; higher = more signal;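 further: Shh protein binding to compounds spotted on small-molecule microarray slides; score combines spot fluorescence intensity with signal-to-noise across triplicate slides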
[11] = E. coli DRC41 culture turbidity changes, primary screen, E. coli filamentation inducer project, strain DRC41, OD650, 48 h (AID 1152);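 further: E. coli MC1000 strain DRC41 lacking acrAB efflux pump and sulA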; conditions: E. coli DRC41 (acrAB sulA), higher = more signal, called active from +8 up or from −8 down
[12] = small-molecule binders of probe aLefty1, primary screen, biochemical, small-molecule microarray, 635/667 nm fluorescence (AID 1153); conditions: higher = more signal;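 further: score merges spot fluorescence with signal-to-noise ratio from the scanned slide images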
[13] = PSAC antagonists in infected red cells, primary screen, cell-based, P. falciparum Indochina, OD700, 1 h (AID 1154); conditions: P. falciparum Indochina infected RBC osmotic lysis, higher = more signal, called active from +8 up or from −8 down
[14] = PSAC antagonists in infected red cells, primary screen, cell-based, P. falciparum Indochina, OD700, 2 h (AID 1155);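 further: lysis reports solute entry through the parasite surface anion channel PSAC; channel blockers reduce lysis of infected cells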; conditions: P. falciparum Indochina infected erythrocytes, osmotic lysis OD700; higher = more signal, called active from +8 up or from −8 down
[15] = osmotic lysis modulators in infected erythrocytes, primary screen, PSAC antagonist project, cell-based, P. falciparum Indochina, OD700, 3 h (AID 1156); conditions: higher = more signal, called active from +8 up or from −8 down
[16] = PSAC antagonists in infected red cells, primary screen, cell-based, P. falciparum Indochina, OD700, 18 h (AID 1157); conditions: P. falciparum Indochina infected erythrocytes, osmotic lysis OD700, 18 h; higher = more signal, called active from +8 up or from −8 down
[17] = modulators of S6 phosphorylation in cells, primary screen, cell-based, A549, cytoblot, luminescence, serum-stimulated (AID 1158); conditions: A549 phospho-S6 cytoblot, 5 h, higher = more signal;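 further: serum-stimulated A549 lung adenocarcinoma cells; signal is phosphorylated S6 detected by cytoblot immunostaining with HRP secondary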
[18] = target: NADPH oxidase 2 (Homo sapiens) (UniProt P04839); assay: NOX2-dependent H2O2 signal modulators, primary screen, NOX inhibitor project, cell-based, HEK293-NOX2, PMA-stimulated, Amplex Red fluorescence (AID 1159); conditions: 45 min, higher = more signal, called active from +8 up or from −8 down; further: test concentration not given here
NADPH oxidase 2 (Homo sapiens), sequence (P04839 whole entry, looked up): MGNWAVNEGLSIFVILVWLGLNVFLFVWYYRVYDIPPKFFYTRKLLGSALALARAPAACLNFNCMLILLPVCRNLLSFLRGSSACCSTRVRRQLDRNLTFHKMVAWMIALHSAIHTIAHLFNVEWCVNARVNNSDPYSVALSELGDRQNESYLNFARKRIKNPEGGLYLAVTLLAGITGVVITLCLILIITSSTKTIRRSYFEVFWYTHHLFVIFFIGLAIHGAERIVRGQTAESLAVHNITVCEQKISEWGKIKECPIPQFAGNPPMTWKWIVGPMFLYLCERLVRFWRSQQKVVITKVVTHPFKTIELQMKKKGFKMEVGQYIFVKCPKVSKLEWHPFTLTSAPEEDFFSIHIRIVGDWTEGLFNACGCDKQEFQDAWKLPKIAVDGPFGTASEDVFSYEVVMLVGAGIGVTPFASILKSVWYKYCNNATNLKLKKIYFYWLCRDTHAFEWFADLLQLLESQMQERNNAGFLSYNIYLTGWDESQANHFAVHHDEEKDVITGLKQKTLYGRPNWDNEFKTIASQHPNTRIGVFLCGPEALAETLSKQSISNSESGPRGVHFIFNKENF

[19] = target: NADPH oxidase 4 (Homo sapiens) (UniProt Q9NPH5); assay: NOX4-dependent H2O2 signal modulators, primary screen, NOX inhibitor project, cell-based, HEK293-NOX4, tetracycline-induced, Amplex Red fluorescence (AID 1160); conditions: 45 min, higher = more signal, called active from +8 up or from −8 down
NADPH oxidase 4 (Homo sapiens), sequence (Q9NPH5 whole entry, looked up): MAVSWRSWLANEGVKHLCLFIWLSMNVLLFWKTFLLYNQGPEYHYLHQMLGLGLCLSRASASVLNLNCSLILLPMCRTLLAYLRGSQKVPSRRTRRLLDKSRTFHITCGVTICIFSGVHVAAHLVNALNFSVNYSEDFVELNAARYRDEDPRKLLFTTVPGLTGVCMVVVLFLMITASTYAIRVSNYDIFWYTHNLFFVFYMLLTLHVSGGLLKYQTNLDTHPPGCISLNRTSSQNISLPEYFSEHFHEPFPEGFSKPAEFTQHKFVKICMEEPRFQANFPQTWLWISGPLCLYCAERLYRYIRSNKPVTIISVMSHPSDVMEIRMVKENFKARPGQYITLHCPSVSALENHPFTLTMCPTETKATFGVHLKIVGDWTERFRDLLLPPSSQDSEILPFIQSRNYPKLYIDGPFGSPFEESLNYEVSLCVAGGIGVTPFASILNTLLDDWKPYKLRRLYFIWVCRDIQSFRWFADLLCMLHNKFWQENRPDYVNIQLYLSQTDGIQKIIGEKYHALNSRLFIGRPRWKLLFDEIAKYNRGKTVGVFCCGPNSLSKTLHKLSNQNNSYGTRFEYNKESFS

[20] = target: NADPH oxidase 5 (Homo sapiens) (UniProt Q96PH1); assay: NOX5-dependent H2O2 signal modulators, primary screen, NOX inhibitor project, cell-based, HEK293-NOX5, Amplex Red fluorescence (AID 1161); conditions: HEK293-NOX5, ionomycin, 45 min, higher = more signal
NADPH oxidase 5 (Homo sapiens), sequence (Q96PH1 whole entry, looked up): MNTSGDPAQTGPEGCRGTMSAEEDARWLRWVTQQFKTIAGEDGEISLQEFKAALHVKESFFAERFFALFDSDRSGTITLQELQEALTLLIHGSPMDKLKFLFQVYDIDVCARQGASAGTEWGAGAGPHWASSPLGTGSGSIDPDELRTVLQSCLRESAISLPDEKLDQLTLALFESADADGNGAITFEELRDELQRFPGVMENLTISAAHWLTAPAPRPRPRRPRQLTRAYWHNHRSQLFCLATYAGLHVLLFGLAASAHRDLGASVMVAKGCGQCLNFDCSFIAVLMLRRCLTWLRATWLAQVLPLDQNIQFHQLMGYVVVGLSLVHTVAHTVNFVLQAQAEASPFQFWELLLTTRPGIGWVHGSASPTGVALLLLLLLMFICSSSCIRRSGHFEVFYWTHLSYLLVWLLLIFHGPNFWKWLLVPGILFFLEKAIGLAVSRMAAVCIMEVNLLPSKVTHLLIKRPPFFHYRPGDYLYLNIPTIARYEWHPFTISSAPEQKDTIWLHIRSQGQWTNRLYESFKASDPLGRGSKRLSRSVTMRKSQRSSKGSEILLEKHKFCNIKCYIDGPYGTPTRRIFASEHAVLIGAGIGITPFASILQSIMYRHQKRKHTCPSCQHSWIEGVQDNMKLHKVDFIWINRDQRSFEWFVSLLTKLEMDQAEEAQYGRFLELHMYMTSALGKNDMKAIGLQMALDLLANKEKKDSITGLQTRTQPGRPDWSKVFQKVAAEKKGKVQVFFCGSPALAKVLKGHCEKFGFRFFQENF

| Structure (SMILES) | composite z-score [1] | z-score [2] | z-score [3] | z-score [4] | z-score [5] | composite z-score [6] | composite z-score [7] | composite z-score [8] | composite z-score [9] | composite z-score [10] | z-score [11] | composite z-score [12] | z-score [13] | z-score [14] | z-score [15] | z-score [16] | z-score [17] | z-score [18] | z-score [19] | z-score [20] |
| --- | --- | --- | --- | --- | --- | --- | --- | --- | --- | --- | --- | --- | --- | --- | --- | --- | --- | --- | --- | --- |
| CC(C)[Si]1(C(C)C)OCc2cc(C3CC3)nc(CCc3ccccc3)c21 | -0.106 and 0.243 | 0.412 (inactive) and -0.432 (inactive) | -0.37 (inactive) and 0.125 (inactive) | 0.0035 (inactive) and 0.148 (inactive) | -0.271 (inactive) and -0.0043 (inactive) | 0.0746 and 0.209 | -0.0986 and -0.205 | -0.483 and 0.207 | -1.29 and 0.401 | -0.447 and 0.221 | -0.102 (inactive) and -0.904 (inactive) | 0.111 and -0.235 | 0.922 (inactive) and 0.437 (inactive) | 0.742 (inactive) and 0.438 (inactive) | -0.416 (inactive) and -0.978 (inactive) | 0.309 (inactive) and -0.401 (inactive) | -0.295 and -0.326 | 2.57 (inactive) and -0.368 (inactive) | 1.14 (inactive) and 1.35 (inactive) | -0.319 and -2.87 |
| CCOC(=O)C[C@H]1[C@H](OC(=O)c2ccccc2-c2ccccc2)[C@@H](NC(=O)Cc2ccc(OC)cc2)c2cc(OCCCO)ccc2N1C(=O)Cc1ccc(OC)cc1 | 0.18 and 0.0684 | -0.093 (inactive) and -0.267 (inactive) | 0.0825 (inactive) | 0.656 (inactive) and 0.671 (inactive) | -1.2 (inactive) and 0.454 (inactive) | 0.325 and -0.401 | 0.0082 and 0.109 | -0.0109 and -0.752 | 0.24 and 0.161 | 0.857 and -0.501 | 2.52 (inactive) and -0.448 (inactive) | 0.349 and -0.0601 | 2.32 (inactive) and 2.14 (inactive) | -0.672 (inactive) and 0.269 (inactive) | 0.308 (inactive) and -0.142 (inactive) | -1.18 (inactive) and 0.255 (inactive) | 0.551 and -0.0127 | 1.61 (inactive) and 0.265 (inactive) | -0.904 (inactive) and 0.828 (inactive) | 1.79 and 0.274 |
| C=CC[C@@H](O)c1ccc(OCCO)cc1 | -0.0578 and -0.579 | -0.924 (inactive) and -0.105 (inactive) | 0.517 (inactive) and -0.242 (inactive) | -0.431 (inactive) and 0.772 (inactive) | -0.613 (inactive) and -0.949 (inactive) | -1.47 and -0.878 | -0.259 and -0.153 | 0.588 and -3.38 | 0.479 and -2.42 | 0.0925 and -0.262 | 1.23 (inactive) and 1.38 (inactive) | -0.259 and -0.191 | 3.24 (inactive) and 1.36 (inactive) | -0.971 (inactive) and -1.24 (inactive) | -0.904 (inactive) and -0.902 (inactive) | -2.02 (inactive) and -2.07 (inactive) | 2.74 and 0.965 | -0.976 (inactive) and -0.495 (inactive) | -0.354 (inactive) and -0.393 (inactive) | -1.22 and -0.2 |
| C[N+](C)(C)CCCCNC(=O)[C@@H]1C[C@@H]2C(=O)N[C@@H](CCCC[N+](C)(C)C)C(=O)N2[C@@H]1c1cccc(OCCO)c1 | 1.07 and 0.542 | -0.219 (inactive) and 0.0262 (inactive) | 0.78 (inactive) and -0.351 (inactive) | -0.264 (inactive) and 0.692 (inactive) | -1.09 (inactive) and -0.277 (inactive) | 0.0255 and -0.695 | -0.05 and -0.0413 | 2.06 and 0.536 | 2.17 and 1.72 | 2.31 and 2.25 | 0.185 (inactive) and 0.394 (inactive) | -0.144 and 0.167 | 1.5 (inactive) and 1.02 (inactive) | 0.77 (inactive) and -0.108 (inactive) | -1.61 (inactive) and -1.45 (inactive) | 0.252 (inactive) and -0.0932 (inactive) | -0.519 and -0.437 | -2.1 (inactive) and -1.99 (inactive) | -2.58 (inactive) and -1.13 (inactive) | -1.28 and -0.837 |
| Cc1ccc(S(=O)(=O)OC[C@@H]2CN3[C@@H](CC[C@@H](C)[C@@H]3c3ccc(Br)cc3)C(=O)O2)cc1 | 0.225 and 0.0286 | 0.0308 (inactive) and -0.565 (inactive) | 0.152 (inactive) and -0.0678 (inactive) | 0.471 (inactive) and 1.22 (inactive) | 0.599 (inactive) and -0.853 (inactive) | 0.197 and 0.0059 | -0.0736 and 0.0173 | 0.478 and 0.543 | 0.244 and 0.594 | 0.566 and 0.616 | 0.0029 (inactive) and -0.348 (inactive) | -0.134 and -0.144 | 2.52 (inactive) and 4.44 (inactive) | 0.0068 (inactive) and 1.78 (inactive) | -0.414 (inactive) and 0.812 (inactive) | -0.0954 (inactive) and 0.932 (inactive) | -0.834 and 0.119 | 1.24 (inactive) and 0.787 (inactive) | 0.37 (inactive) and -0.0143 (inactive) | 0.0798 and 0.702 |
